The text below walks through data of PubChem BioAssay (EPA / NIEHS).

Inconclusive results are not listed. The source made the active and inactive calls. Rule for the calls: active = hit-call score of the fitted dose curve at least 0.9, where 1 is the maximum; inconclusive = response in the unintended direction; inactive = score below 0.9.

Usually AC50 stands for the concentration giving half of the maximal activity seen.

Read-out in the test: glucuronosyltransferase (UGT1A1), UGT1A1 (gene 54658)
As to the kind of experiment: CLD_UGT1A1_24hr: CellzDirect (CLD) Gene Expression Assay for glucuronosyltransferase (UGT1A1) at 24 hours (AID 2283696). How it is done:
CLD_24hr is a cell-based, multiplexed-readout assay that uses hepatocyte, a human liver primary cell, with measurements taken at 24 hours after chemical dosing in a 96-well plate.CLD_UGT1A1_24hr is one of 16 assay component(s) measured or calculated from the CLD_24hr assay. It is designed to make measurements of mRNA induction, a form of inducible reporter, as detected with chemiluminescence signals by Quantitative Nuclease Protection Assay (qNPA) technology.Data from the assay component CLD_UGT1A1_24hr was analyzed at the endpoint, CLD_UGT1A1_24hr, in the positive analysis fitting direction relative to DMSO as the negative control and baseline of activity. Using a type of inducible reporter, gain-of-signal activity can be used to understand changes in the reporter gene as they relate to the gene UGT1A1. Furthermore, this assay endpoint can be referred to as a primary readout. To generalize the intended target to other relatable targets, this assay endpoint is annotated to the transferase intended target family, where subfamily is glucuronosyltransferase.
Human hepatocyte cultures were treated daily for two consecutive days with fresh dosing solutions containing appropriate concentrations of the 320 ToxCast chemicals (chemical identities were blinded to CellzDirect and other ToxCast collaborators), vehicle control (0.2% DMSO), and positive control inducers as summarized in Table 1. Due to the large number of treatment groups and chemicals examined, the ToxCast chemicals were divided into two groups (spanning two independent cultures of hepatocytes from separate donor preparations (Hu778: ToxCast plates 1 and 2; Hu776: ToxCast plates 3 and 4). Each preparation of human hepatocyte cultures was treated with respective vehicle control, medium only control, set of six positive controls/reference chemicals for the five hepatic receptor pathways, and a subset of eight of the ToxCast chemicals (indoxacarb, pyrithiobac-sodium, norflurazon, cyhalofop-butyl, methomyl, thiram, acetochlor, and propiconazole). These replicate data, coupled with internal replicates designed within the blinded ToxCast chemical library, provided additional data to evaluate interindividual differences between hepatocyte preparations and their potential impact on chemical profiles.Cell morphology and integrity were evaluated using phase-contrast microscopy as an indicator of hepatocyte cell health (Tyson & Green, 1987). Cultures for each treatment group (i.e., media, vehicle [0.2% DMSO], positive control inducers [multiple concentrations], and the ToxCast chemicals [multiple concentrations]) were observed and cell morphology was assessed relative to vehicle control cultures at each harvest time point (0, 6, 24, or 48 h). […] Images were evaluated at the conclusion of the study to assess changes in cell integrity and account for the effects of chemical exposure on uncharacteristic changes in concentration-dependent gene expression profiles. The results from these determinations of apparent cytotoxicity were annotated (yes/no) alongside the corresponding qNPA data for reference.At the conclusion of each treatment period, hepatocyte cultures (96-well) were washed with 1 volume of HBSS, lysed by addition of 25 ul ArrayPlate lysis buffer (HTG, Tucson, AZ), and 70 ul/well of Denaturation Oil, denatured by incubation at 95C for 10 min, and frozen at approximately -70C until analysis by nuclease protection assay (qNPA) (Roberts et al., 2007). For qNPA analysis, cell lysates were thawed at 50C for approximately 30 min, qNPA probes were added, and samples were incubated at 95C for 10 min to begin the detection process by denaturing the target RNA, dissociating the duplexes and secondary structure hybridization. At the conclusion of the hybridization period, S1 nuclease reagent was added to each sample to digest all nonprotected nucleotides at 50C for 60-90 min. […]
`CC1=C(C(=O)Nc2ccccc2)SCCO1`: the outcome was inactive.

Regarding `CCNc1nc(Cl)nc(NC(C)C)n1`, the half-maximal activity concentration (AC50) is 6.52 µM (active).

For `CCOP(=S)(OCC)SCn1c(=O)oc2cc(Cl)ccc21`, the outcome was inactive.

As to `COP(=S)(OC)Oc1nc(Cl)c(Cl)cc1Cl`, the compound was called inactive.

For the compound `Oc1ccccc1-c1ccccc1`, the call was inactive.

For `CC(C)Oc1cc(-n2nc(C(C)(C)C)oc2=O)c(Cl)cc1Cl`, the compound was called inactive.

`CCCCNC(=O)OCC#CI`: the compound was classed as inactive.

As to `COC(=O)c1ccccc1C(=O)OC`, the call was inactive.

As to `COc1cnc(OC)n2nc(NS(=O)(=O)c3c(OCC(F)F)cccc3C(F)(F)F)nc12`, the result was inactive.

As to `CCCC1COC(Cn2cncn2)(c2ccc(Cl)cc2Cl)O1` (stereo not given), the call was inactive.

Regarding `CCOc1cc(Oc2ccc(C(F)(F)F)cc2Cl)ccc1[N+](=O)[O-]`, the call was inactive.

Turning to `OC(c1ccc(Cl)cc1)(c1cncnc1)c1ccccc1Cl` (stereo not given), the compound was called inactive.

Consider `N#Cc1nn(-c2c(Cl)cc(C(F)(F)F)cc2Cl)c(N)c1S(=O)C(F)(F)F` (stereo not given), for which the outcome was inactive.

Regarding `CCCCC(CC)COC(=O)c1ccccc1C(=O)OCC(CC)CCCC` (stereo not given), the compound was called inactive.

Regarding `Cc1c(F)c(F)c(COC(=O)C2C(/C=C(\Cl)C(F)(F)F)C2(C)C)c(F)c1F` (stereo not given), the result was inactive.

With `C#CCOS(=O)OC1CCCCC1Oc1ccc(C(C)(C)C)cc1` (stereo not given), the call was inactive.

On to `CCOC(=O)C(Cl)Cc1cc(-n2nc(C)n(C(F)F)c2=O)c(F)cc1Cl` (stereo not given), for which the call was inactive.

On to `CCOC(=O)CC(SP(=S)(OC)OC)C(=O)OCC` (stereo not given), for which the outcome was inactive.

Take `CC(Oc1ccc(Cl)cc1Cl)C(=O)O` (stereo not given): the compound was called inactive.

`O=C(O)COc1nc(Cl)c(Cl)cc1Cl`: the compound was called inactive.

As for `CS/C(C)=N/OC(=O)N(C)SN(C)C(=O)O/N=C(\C)SC`, the call was inactive.

On to `Fc1ccc(Oc2ccnc3cc(Cl)cc(Cl)c23)cc1`, for which the compound was called inactive.

`CNC(=O)ON=CC(C)(C)SC`: the outcome was inactive.

Turning to `CC(C)C1(C)N=C(c2nc3ccccc3cc2C(=O)O)NC1=O` (stereo not given), the outcome was inactive.

Consider `COC(=O)N(OC)c1ccccc1COc1ccn(-c2ccc(Cl)cc2)n1`, for which the compound was classed as inactive.

`COc1nc(C)nc(NC(=O)NS(=O)(=O)c2ccccc2CCC(F)(F)F)n1`: the compound was called inactive.

In the case of `Cc1ccc(-c2c(Cl)nc(C#N)n2S(=O)(=O)N(C)C)cc1`, the result was inactive.

For `CCCCOC(=O)c1ccccc1C(=O)OCCCC`, the compound was classed as inactive.

With `CC1COC(Cn2cncn2)(c2ccc(Oc3ccc(Cl)cc3)cc2Cl)O1` (stereo not given), the call was inactive.

`C=CC1(C)OC(=O)N(c2cc(Cl)cc(Cl)c2)C1=O` (stereo not given): the compound was called inactive.

With `CCNc1nc(Cl)nc(NCC)n1`, the result was inactive.

With `C=CCC1=C(C)[C@@H](OC(=O)[C@@H]2[C@@H](C=C(C)C)C2(C)C)CC1=O`, the AC50 was 20 µM (active).

Consider `COc1nc(NC(C)C)nc(NC(C)C)n1`, for which the outcome was inactive.

For `CC(C)(C)c1ccc(CSc2cnn(C(C)(C)C)c(=O)c2Cl)cc1`, the call was inactive.

On to `CCCN(CCC)c1c([N+](=O)[O-])cc(S(N)(=O)=O)cc1[N+](=O)[O-]`, for which the call was inactive.

Take `Cc1cc(Cl)ccc1OCC(=O)O`: the compound was called inactive.

Regarding `CCCCNC(=O)n1c(NC(=O)OC)nc2ccccc21`, the call was inactive.

As to `COc1nc(C)nc(NC(=O)NS(=O)(=O)c2ccccc2Cl)n1`, the result was inactive.

Turning to `COc1ccc(C(c2ccc(OC)cc2)C(Cl)(Cl)Cl)cc1`, the concentration at half-maximal activity (AC50) was 20 µM (active).

With `N#Cc1cc(Br)c(O)c(Br)c1`, the compound was classed as inactive.
